# Laboratory results published in ChEMBL document CHEMBL1961873, “Compounds: GSK PKIS; Assays: Nanosyn kinase panel” (2012).
# Molecular target: cAMP-dependent protein kinase catalytic subunit alpha (Homo sapiens) (UniProt P17612)
# Settings: at 1 µM
# 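Further: mean percent inhibition of PKA.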
row,SMILES,inhibition [%]
1,CCCN1CCC=C(c2ccc(Nc3nc(Nc4ccccc4C(N)=O)c4cc[nH]c4n3)c(C)c2)C1,2.79
2,CS(=O)(=O)CCNCc1nc(-c2ccc3ncnc(Nc4ccc(F)c(Cl)c4)c3c2)cs1,1.29
3,COc1cc2c(cc1Nc1nc(N3CCc4ccccc43)c3cc[nH]c3n1)N(C(=O)CN(C)C)CC2,0.85
4,COc1cc2ncn(-c3cc(OCc4ccccc4Cl)c(C(N)=O)s3)c2cc1OC,-0.94
5,CS(=O)(=O)CCNCc1ccc(-c2ccc3ncnc(Nc4ccc(OCc5ccccc5)c(Cl)c4)c3c2)o1,1.12
6,Nc1ncnc2occ(-c3ccc(NC(=O)Nc4cccc(C(F)(F)F)c4)cc3)c12,4.85
7,COc1ccc(-c2ccncc2)cc1C(N)=O,3.05
8,Fc1cccc(COc2ccc(Nc3ncnc4cc(-c5ccc[nH]5)sc34)cc2Cl)c1,-0.52
9,CCn1c(-c2nonc2N)nc2c(N3CCCC3)nccc21,1.34
10,Cc1nn(C)c2cc(N(C)c3ccnc(Nc4cccc(S(N)(=O)=O)c4)n3)ccc12,6.18
11,CC(=O)Nc1cccc(C#Cc2cncnc2Nc2ccc(OCc3cccc(F)c3)c(Cl)c2)n1,4.87
12,Nc1nc(-c2ccc3c(c2)C(=Cc2cc(Br)c(O)c(Br)c2)C(=O)N3)cs1,-0.7
13,CCN1CCC(CC(=O)Nc2n[nH]c3nc(-c4cccs4)c(Br)cc23)CC1,1.75
14,COc1ccc2cc(-c3c(-c4ccncc4)nc(-c4ccc([S+](C)[O-])cc4)n3C)ccc2c1 (centres undefined),9.5
15,NS(=O)(=O)c1ccc(N/N=C2\C(=O)Nc3ccc(C(=O)NCCc4c[nH]cn4)cc32)cc1,7.07
16,CS(=O)(=O)CCNCc1ccc(-c2ccc3ncnc(Nc4ccc(OCc5cccc(F)c5)c(C(F)(F)F)c4)c3c2)o1,2.53
17,Nc1nc(-c2ccccn2)c(-c2ccc3ncccc3n2)s1,1.89

row,SMILES,inhibition [%]
1,c1cnn2ncc(-c3ccnc(Nc4ccc5c(c4)OCCO5)n3)c2c1,7.09
2,Cc1ccc(C(=O)NC2CCCCC2)cc1-c1ccc(C(=O)NCC2CC2)cc1,1.86
3,CS(=O)(=O)Nc1ccc(N/C=C2\C(=O)Nc3ccccc32)cc1,0.29
4,CC1=C(C(=O)Nc2ccc3[nH]ncc3c2)C(c2ccc3ccccc3c2)CC(=O)N1 (centres undefined),45.9
5,CC1=C(C(=O)Nc2ccc3[nH]ncc3c2)C(c2ccc(Cl)c(Cl)c2)CC(=O)N1 (centres undefined),43.1
6,COc1ccc(COc2ccc(Cc3cnc(N)nc3N)cc2OC)cc1,1.52
7,NCc1ccc(-c2nc(-c3ccc(Cl)c(O)c3)c(-c3ccncc3)[nH]2)cc1,3.95
8,COc1cc2ncn(-c3cc(O[C@@H](C)c4ccccc4Cl)c(C(N)=O)s3)c2cc1OC,4.38
9,CCc1cccc(NC(=O)Nc2ccc(Oc3ccc4nc(NC(=O)OC)[nH]c4c3)cc2)c1,0.86
10,CCn1c(-c2nonc2N)nc2cncc(C(=O)N3CCNCC3)c21,8.74
11,O=C1Nc2ccc(C(=O)c3ccco3)cc2C1=Cc1cc(Cl)c(O)c(Cl)c1,4.78
12,COc1ccc(-c2coc3ncnc(N)c23)cc1,1.74
13,CCn1c(-c2nonc2N)nc2cncc(C(=O)N3CC[C@H](N)C3)c21,82.2
14,Cc1cccc(-c2n[nH]cc2-c2ccc3ncccc3n2)n1,1.28
15,NS(=O)(=O)c1cccc(-c2ccc3c(NC(=O)C4CC4)n[nH]c3c2)c1,0.85
16,COC(=O)Nc1nc2cc(Oc3ccc(NC(=O)Nc4cccc(C(=O)O)c4)cc3)ccc2[nH]1,0.18
17,CN1CCC(C(=O)Nc2n[nH]c3nnc(-c4ccccc4)cc23)CC1,1.51
